Shown are actives, neighbours in structure and some others; about 8.6% of the full set was active somewhere.
Marburg entry = blocks Marburg virus binding or cell entry; AID 720532; hit rate 6.5% among 18,000; Potency, µM (highest dose often 49.2 µM), actives largely listed as inhibitors; Marburg virus pseudotype entry/binding inhibition, cell-based
LASV entry inh = blocks Lassa virus binding or cell entry; Lassa virus pseudotyped entry inhibition, cell-based qHTS; Potency, µM (titrated, usually from 49.2 µM), usual class: inhibitors; hit rate 4.1% among 18,000; AID 720533
Each line names hits and unclear results; the compound was inactive in the other large screens; ! = not active in a repeat. The call rests on the fitted dose curve; tested in HEK293 cells.

CCCCCCCCc1[se]c2ccccc2c1I	none
O=S1(=O)N[C@H](Cc2ccccc2)COc2cc(NCCO)ccc21	none
COC(=O)N[C@@H](c1cccc(C)c1)[C@]1(C(C)=O)CCCC1=O	none
CC(=O)c1ccc(OCc2cn(CC(=O)c3ccc(O)cc3)nn2)cc1C	none
CCCCCCOc1ccc(C(=N)N(CCCC)CCCC)c2ccccc12	Marburg entry 13µM, LASV entry inh 13µM
CC(=O)[C@@]1(O)[C@H](O)CC2C3CCC4CC(O)CC[C@]4(C)C3CC[C@@]21C (some centres undefined)	none
Cc1ccc2nc(NCCN)c3ncc(C)n3c2c1	Marburg entry 7.9µM, LASV entry inh inconclusive
CN1CCN(C2Cc3ccccc3Sc3ccc(S)cc32)CC1 (centres undefined)	Marburg entry 13µM, LASV entry inh inconclusive
COc1ccc2c3c([nH]c2c1)[C@@H]1C[C@@H]2[C@@H](C[C@H](O)[C@H](OC)[C@H]2C(=O)O)CN1CC3	none
COC(=O)N[C@H](CC(C)=O)c1ccc(F)cc1	none
CCN(CC)CCCN=C1NC(c2cccc(C(F)(F)F)c2)C(C(=O)OC)=C(C)N1CC (centres undefined)	none
CCOC(=O)NN=C1C[C@@H](O)[C@@H](O)[C@@H]2[C@H]3C(=O)N([C@@H](C)c4ccccc4)C(=O)[C@@H]3CC[C@@H]12	none
CCCCCCCCN[C@@H](C)[C@H](O)c1ccc(SC(C)C)cc1	Marburg entry 11µM
CCCCCCCc1cc2ccccc2c2c(C=O)c(CCCC)c(C(=O)OC)n12	Marburg entry inconclusive
O=C(OCc1cn([C@H]2CN(C(=O)C3CCCCC3)[C@@H](c3ccc(Cl)cc3)C[C@H]2O)nn1)c1ccccc1	none
CCC(Oc1ccc(Cl)cc1)C(=O)OC1CC2CCC(C1)N2C (centres undefined)	Marburg entry 6.3µM, LASV entry inh inconclusive
CCN(CC)C(=S)SSC(=S)N(CC)CC	Marburg entry 20µM, LASV entry inh 40µM!
O=C1NC(=O)C(c2ccc(Cl)cc2)=C1Nc1ccc(Cl)c(C(=O)O)c1	Marburg entry inconclusive
COc1cc2c(cc1OC)[C@@H]1O[C@](c3ccsc3)(C2)Oc2cc(C)n(Cc3ccccc3)c(=O)c21	Marburg entry inconclusive
CC1(C)CC[C@]2(C(=O)O)CC[C@]3(C)C(=CCC4[C@@]5(C)CC[C@H](O)C(C)(C)[C@@H]5CC[C@]43C)C2C1 (some centres undefined)	LASV entry inh inconclusive
OCCN1CCN(CCCN2c3ccccc3C=Cc3ccccc32)CC1	Marburg entry 11.2µM, LASV entry inh 25.1µM!
O=S1(=O)CC(N2CC=CC2)CN1Cc1cn(Cc2ccc(C(F)(F)F)cc2)nn1 (centres undefined)	none
COc1ccccc1N1CCN(CCCCNC(=O)c2ccc(-c3ccc(C(C)=O)cc3)cc2)CC1	Marburg entry inconclusive
C=C[C@H](CCCCCC)[C@@H]1C[C@H](CCCCCCCCCCC)O[P@](=O)(OC)O1	none (no result: LASV entry inh)
C[C@H]1C[C@@H](C)O[C@@]2(C1)C(=O)N(Cc1ccccc1C(F)(F)F)c1ccccc12	none
CCCCCCCCCCCCCCCC(=O)O	none
CCOC(=O)C1=CN(CCCc2cn(Cc3ccccc3)nn2)C(=O)NC1c1ccccc1 (centres undefined)	none
CN(C)[C@H](Cc1ccccc1)c1ccccc1	none
O=C(Nc1ccc(Br)cc1)c1cc(Br)c(Br)s1	LASV entry inh inconclusive
CS(=O)(=O)CCNCc1cc(-c2cc3c(Nc4ccc(OCc5cccc(F)c5)c(Cl)c4)ncnc3s2)cs1	Marburg entry inconclusive
CN1C[C@H](C(=O)N[C@]2(C)O[C@]3(O)[C@H]4CCCN4C(=O)[C@H](Cc4ccccc4)N3C2=O)C[C@H]2c3cccc4[nH]cc(c34)C[C@@H]21	Marburg entry inconclusive
COc1ccccc1-c1ccnc(-n2ncc(C(=O)N(C)C(C)c3nc(C)cs3)c2C2CC2)n1 (centres undefined)	none
O=C(NCCc1ccccn1)c1cnn(-c2ncc3c(n2)-c2ccccc2CC3)c1C1CC1	none
COC(=O)CC=C1c2ccccc2[C@@H](O)[C@@H]1C	none
Cc1ncc(CO)c(CO)c1O	Marburg entry 28µM!
COC(=O)CC=C1c2ccc(OC)cc2[C@@H](OC)[C@@H]1C	none (no result: LASV entry inh)
C[C@@H]1C[C@H]2[C@@H](Cc3ccccc3)C(=O)N3[C@@H](C[C@@H](C)[C@@H]3c3ccccc3)[C@@H](Cc3ccccc3)C(=O)N2[C@H]1c1ccccc1	Marburg entry inconclusive
NC[C@@H]1O[C@H](O[C@H]2[C@@H](O)[C@H](O[C@@H]3[C@@H](O)[C@H](N)C[C@H](N)[C@H]3O[C@H]3O[C@H](CN)[C@@H](O)[C@H](O)[C@H]3N)O[C@@H]2CO)[C@H](N)[C@@H](O)[C@@H]1O	none
Cc1c(O)cccc1C(=O)N[C@@H](CSc1ccccc1)[C@H](O)CN1C[C@H]2CCCC[C@H]2C[C@H]1C(=O)NC(C)(C)C	Marburg entry 11µM, LASV entry inh 28µM

Assay outcomes: PubChem, National Center for Advancing Translational Sciences (NCATS)
